# The campaign covered roughly 39,000 compounds. About 500 (1.3%) were called active. The sample holds actives, similar compounds and a random draw of the others, so the mix is not that of the screen.
# System: S. aureus RN4220
# Test: growth inhibition call (relative growth <= 0.2)
# Conditions: 50 µM
row,SMILES,growth inhibition call
1,COc1ccc2c3c(n(c2c1)C)[C@@H](CO)N(C[C@]13CCN(CC1)C(=O)c1ccccc1F)C(=O)Nc1ccccc1F,inactive
2,CCc1oc2ccccc2c1C(=O)c1cc(Br)c(O)c(Br)c1,active
3,Cc1cnccc1CN1C[C@H](C(=O)O)CC1=O,inactive
4,CC(C)NC(=O)Nc1ccc2c(c1)CC(=O)N([C@H](C)CO)C[C@@H](C)[C@@H](CN(C)Cc1ccc(Oc3ccccc3)cc1)O2,inactive
5,C[C@@H]1CN([C@H](C)CO)C(=O)c2cc(NS(=O)(=O)c3cn(C)cn3)ccc2O[C@@H](C)CCCCO[C@@H]1CN(C)CC1CC1,inactive
6,C[C@@H]1CN([C@H](C)CO)C(=O)c2cc(NC(=O)NC3CCCCC3)ccc2O[C@@H](C)CCCCO[C@@H]1CN(C)S(=O)(=O)c1cccs1,inactive
7,C[C@H](CO)N1C[C@H](C)[C@H](CN(C)Cc2ccc(Cl)c(Cl)c2)Oc2ccc(NC(=O)Nc3ccccc3)cc2CC1=O,inactive
8,COc1ccc(OCCN2CCC(C(=O)N[C@@H](c3ccc(F)cc3)c3ccc4ccccc4n3)CC2)cc1,inactive
9,COc1ccc(S(=O)(=O)Nc2ccc3c(c2)C(=O)N([C@H](C)CO)C[C@@H](C)[C@H](CN(C)Cc2ccc(Cl)c(Cl)c2)OCCCC[C@H](C)O3)cc1,inactive
10,C[C@H](CO)N1C[C@H](C)[C@@H](CN(C)Cc2ccc(Cl)c(Cl)c2)Oc2c(NS(=O)(=O)c3ccccc3)cccc2C1=O,inactive
11,O=C(Nc1ccccc1)c1ccccc1O,active
12,CN[C@@H]1[C@@H](O[C@H]2O[C@H](CO)[C@@H](N)[C@H](O)[C@H]2O)O[C@H]2C[C@@H](N)[C@H](O[C@H]3[C@H](O)[C@@H](O)[C@H](N)C[C@@H]3N)O[C@@H]2[C@@H]1O,inactive
13,Cc1nn(C)cc1NC(=O)C[C@H]1CC[C@@H]2[C@H](COc3ccc(NC(=O)C4CCOCC4)cc3C(=O)N2C)O1,inactive
14,COc1ccc(S(=O)(=O)Nc2ccc3c(c2)C(=O)N([C@H](C)CO)C[C@H](C)[C@@H](CN(C)Cc2ccc(C(=O)O)cc2)OCCCC[C@@H](C)O3)cc1,inactive
15,COc1ccc(S(=O)(=O)N(C)C[C@H]2Oc3c(NS(=O)(=O)c4c(C)noc4C)cccc3C(=O)N([C@@H](C)CO)C[C@@H]2C)cc1,inactive
16,COc1cc(C)c(C(=O)Oc2cc(C)c(C(=O)O)c(O)c2)c(O)c1,inactive
17,CNC[C@H]1OCCCC[C@@H](C)Oc2ccc(NC(=O)Nc3ccc(C(F)(F)F)cc3)cc2C(=O)N([C@H](C)CO)C[C@H]1C,active
18,CO/N=C(\C(=O)N[C@@H]1C(=O)N2C(C(=O)O)=C(CSc3nnnn3C)CS[C@H]12)c1csc(N)n1,inactive
19,O=S1(=O)OC(c2ccc(O)cc2)(c2ccc(O)cc2)c2ccccc21,inactive
